GluA2 TARP mod: GluA2-stargazin AMPA receptor complex modulation; calls only at 30 µM; 40,000 tested, 3.5% active; AID 1259245; O88602+P19491; HEK293 GluA2+stargazin, membrane potential dye (FDSS), glutamate EC50; hits were called plate by plate, in both directions;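 active = any of four per-well response measures lying three or more SD from its plate-wide compound average, in either direction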
Target sequence (O88602 whole entry, looked up): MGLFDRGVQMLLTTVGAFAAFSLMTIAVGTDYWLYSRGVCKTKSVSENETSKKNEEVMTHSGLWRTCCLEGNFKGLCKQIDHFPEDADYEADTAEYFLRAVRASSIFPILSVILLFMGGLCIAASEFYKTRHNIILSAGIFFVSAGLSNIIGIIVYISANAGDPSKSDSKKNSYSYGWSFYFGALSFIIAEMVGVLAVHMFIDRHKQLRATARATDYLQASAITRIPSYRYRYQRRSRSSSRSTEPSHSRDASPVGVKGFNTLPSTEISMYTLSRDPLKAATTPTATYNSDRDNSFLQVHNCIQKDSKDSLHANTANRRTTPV
Target sequence (P19491 whole entry, looked up): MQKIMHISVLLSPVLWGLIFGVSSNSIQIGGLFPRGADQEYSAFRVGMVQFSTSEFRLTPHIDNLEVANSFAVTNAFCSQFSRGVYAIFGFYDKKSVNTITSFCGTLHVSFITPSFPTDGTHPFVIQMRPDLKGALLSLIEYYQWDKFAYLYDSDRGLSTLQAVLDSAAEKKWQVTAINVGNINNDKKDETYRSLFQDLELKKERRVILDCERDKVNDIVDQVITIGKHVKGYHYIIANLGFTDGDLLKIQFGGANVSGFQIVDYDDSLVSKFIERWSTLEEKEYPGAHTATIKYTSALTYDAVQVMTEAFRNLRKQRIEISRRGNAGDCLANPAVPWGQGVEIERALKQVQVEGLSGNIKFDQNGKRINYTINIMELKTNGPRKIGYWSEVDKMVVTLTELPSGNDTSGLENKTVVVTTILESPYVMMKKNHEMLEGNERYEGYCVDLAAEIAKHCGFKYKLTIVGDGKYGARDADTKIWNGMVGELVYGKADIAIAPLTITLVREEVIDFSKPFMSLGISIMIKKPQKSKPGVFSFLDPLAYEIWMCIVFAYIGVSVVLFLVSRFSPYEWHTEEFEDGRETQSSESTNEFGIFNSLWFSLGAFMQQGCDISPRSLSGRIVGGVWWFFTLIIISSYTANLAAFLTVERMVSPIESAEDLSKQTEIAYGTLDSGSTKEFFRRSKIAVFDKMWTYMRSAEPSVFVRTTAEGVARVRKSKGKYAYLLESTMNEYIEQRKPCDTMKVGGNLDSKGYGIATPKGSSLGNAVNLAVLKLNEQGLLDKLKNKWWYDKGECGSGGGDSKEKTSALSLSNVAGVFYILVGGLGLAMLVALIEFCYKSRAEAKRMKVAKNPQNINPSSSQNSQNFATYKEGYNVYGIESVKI
GIRK2 act: Activates human GIRK2-containing potassium channels; P48051; HEK293 GIRK2/NPY4 cells, thallium flux fluorescence; activation (% efficacy), % for hits at 37.5 µM; 34,000 tested, under 10 active; AID 1259324;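 active = primary screen hit, no activity in plain HEK293 cells, and in GIRK2-only cells above 5% efficacy rising with concentration; inactive = the rest, including fluorescent compounds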;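 also: efficacy is normalized control-subtracted fluorescence 15 s after thallium addition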
* marks the source's active call; other numbers are inactive results; ! = not active in a repeat; [ ] = remark or other dose. This excerpt belongs to a sample that is enriched for hits.

`CN1CCN(NC(=O)C(=O)Nc2ccc(F)c(Cl)c2)CC1` gave GluA2 TARP mod inactive and GIRK2 act inactive.
Screening CN1CCN(NC(=O)C(=O)Nc2ccc3c(c2)OCCO3)CC1 returned GluA2 TARP mod active.
COc1ccc(Cl)cc1NC(=O)Nc1cc(N2CCCS2(=O)=O)ccc1OC was read as GluA2 TARP mod active and GIRK2 act inactive.
Cc1cccc(-n2nnc(C(=O)NC3CCCCC3)c2N)c1 was read as GluA2 TARP mod active and GIRK2 act inactive.
`Cc1cc(C)c(NC(=O)Cn2nc(-c3ccc(Cl)cc3)ccc2=O)c(C)c1` gave GluA2 TARP mod inactive and GIRK2 act inactive.
`COc1ccc(NC(=O)Cn2c(=O)n(C(C)C)c(=O)c3nscc32)cc1OC` gave GluA2 TARP mod inactive and GIRK2 act inactive.
For COc1cccc(-n2c(C)cn3c4c(=O)n(CCc5ccccc5)c(=O)n(C)c4nc23)c1 the results were GluA2 TARP mod inactive.
Screening Cc1cc(C)c(C(=O)NCCc2ccccc2)c(C)c1 returned GluA2 TARP mod active! and GIRK2 act inactive.
`COc1ccc(/C=C/c2nc3ccccc3s2)cc1S(=O)(=O)N1CCCCC1` gave GluA2 TARP mod active.
For O=C(CN1CC(c2nc(-c3ccsc3)no2)C1)Nc1ccc2c(c1)OCCO2 the results were GIRK2 act inactive.
For CCc1cccc(OCC(O)Cn2c(NCCC(=O)O)nc3c2c(=O)[nH]c(=O)n3C)c1 (stereo not drawn) the results were GluA2 TARP mod inactive.
Screening Cc1noc(C2CN(C(=O)c3ccc(=O)n(C)n3)C2)n1 returned GluA2 TARP mod inactive and GIRK2 act inactive.
Screening CC(C)c1cccc2sc(NCC3CCCO3)nc12 (stereo not drawn) returned GluA2 TARP mod inactive and GIRK2 act inactive.
`COc1ccc(N(CC(O)CNCCC(C)C)S(=O)(=O)c2ccc(C)cc2)cc1` (stereo not drawn) gave GluA2 TARP mod active.
Screening CCOc1ccccc1NC(=O)Cn1c(=O)n(C(C)C)c(=O)c2nscc21 returned GluA2 TARP mod active and GIRK2 act inactive.
COc1ccc(S(=O)(=O)N2CCCCCC2)c(C)c1C was read as GluA2 TARP mod inactive.
`CCOCCn1c(-n2nc(C)cc2C)nc2c1c(=O)n(Cc1ccc(F)cc1)c(=O)n2C` gave GluA2 TARP mod inactive and GIRK2 act inactive.
Screening COc1ccc(NC(=O)CSC2=NC(C)(C)N=C2c2ccccc2)cc1OC returned GluA2 TARP mod inactive and GIRK2 act inactive.
Screening CC(C)c1ccc(NC(=O)c2sccc2N(C)S(=O)(=O)c2ccccc2)cc1 returned GluA2 TARP mod active! and GIRK2 act inactive.
CCC(Sc1ccnc2c1c(=O)n(C)c(=O)n2C)C(=O)O (stereo not drawn) was read as GluA2 TARP mod inactive and GIRK2 act inactive.
COc1ccc(Cl)cc1C(=O)Nc1sc(SCC(N)=O)nc1-c1ccccc1 was read as GluA2 TARP mod inactive and GIRK2 act inactive.
Screening Cc1ccc(C)c(S(=O)(=O)Nc2ccc(C(=O)NCCc3ccccc3)cc2)c1 returned GluA2 TARP mod inactive.
`CN(c1ccsc1C(=O)Nc1cccc(Cl)c1)S(=O)(=O)c1ccccc1` gave GluA2 TARP mod inactive and GIRK2 act inactive.
COc1ccc(F)cc1S(=O)(=O)N1CCCCCC1 was read as GluA2 TARP mod inactive.
Cc1cc(C(=O)N2CCOCC2)nn1CC(=O)N1CCc2ccccc21 was read as GluA2 TARP mod inactive and GIRK2 act inactive.
For Cn1cc(C(=O)N2CCCCCC2)cc(NC(=O)c2ccccc2Cl)c1=O the results were GluA2 TARP mod active.
For CCOC(=O)c1ccc(NC(=O)Cn2cc(OC)c(=O)cc2CSc2nc(C)cc(C)n2)cc1 the results were GluA2 TARP mod inactive and GIRK2 act inactive.
CCc1nnc(-c2ccc(NC(=O)c3ccc(S(=O)(=O)N4CCCC4)cc3)cc2)o1 was read as GluA2 TARP mod inactive and GIRK2 act inactive.
Screening O=C(c1ccccc1)N1CCCc2ccc(NS(=O)(=O)c3ccc(Cl)cc3)cc21 returned GluA2 TARP mod inactive.
Screening CCN(CC)C(=O)CN1CCN(c2nccn2-c2cccc(Cl)c2)CC1 returned GluA2 TARP mod inactive and GIRK2 act inactive.
For COc1ccc(Cl)cc1NC(=O)Nc1ccc(CN2CCN(C)CC2)cc1 the results were GluA2 TARP mod inactive and GIRK2 act 14.0%*[75 µM].
Screening COCC(C)(O)CNC(=O)c1ccc(C(=O)OC)cc1 (stereo not drawn) returned GluA2 TARP mod inactive and GIRK2 act inactive.
For COc1ccc(N2CCCS2(=O)=O)cc1NC(=O)Nc1ccc(Cl)c(Cl)c1 the results were GluA2 TARP mod inactive and GIRK2 act inactive.
COc1cccc2cc(C(=O)Nc3ccc(C)c(N4CCCCC4=O)c3)oc12 was read as GluA2 TARP mod inactive and GIRK2 act inactive.
For O=C(CCc1ccccc1)Nc1ccc2c(c1)CN(S(=O)(=O)c1ccccc1)CC2 the results were GluA2 TARP mod inactive and GIRK2 act inactive.
O=C(NCCCn1nc(-c2ccncc2)ccc1=O)c1cc2ccccc2o1 was read as GluA2 TARP mod inactive and GIRK2 act inactive.
For O=C(Nc1ccc(N2CCCS2(=O)=O)cc1)Nc1cccc(Cl)c1 the results were GluA2 TARP mod active and GIRK2 act inactive.
`CCN(CC)CCn1c(C)cn2c3c(=O)n(CCc4ccccc4)c(=O)n(C)c3nc12` gave GluA2 TARP mod active and GIRK2 act inactive.
`CCOc1ccc(-n2ccnc(SCc3ccc([N+](=O)[O-])cc3)c2=O)cc1` gave GluA2 TARP mod inactive.
CN1CCc2c(sc(NC(=O)CCSc3ccccc3)c2-c2nc3ccccc3s2)C1 was read as GluA2 TARP mod inactive.
COc1ccc(Cl)cc1S(=O)(=O)N1CCN(S(=O)(=O)c2cc(Cl)ccc2OC)CC1 was read as GluA2 TARP mod inactive.
`Cn1cc(C(=O)N2CCCCCC2)cc(NC(=O)c2cc(Cl)ccc2Cl)c1=O` gave GluA2 TARP mod inactive.
CC(C)c1nnc(C2CCN(C(=O)c3ccc(-n4cccc4)cc3)CC2)o1 was read as GluA2 TARP mod inactive and GIRK2 act inactive.
For COc1ccc(Cl)cc1S(=O)(=O)N1CCCCCC1 the results were GluA2 TARP mod active.
Screening COCCn1c(=O)c2c(nc(-n3nc(C)cc3C)n2Cc2ccc(F)cc2)n(C)c1=O returned GluA2 TARP mod active and GIRK2 act inactive.
Screening Cc1ccc(S(=O)(=O)N(CC(O)CNCCC(=O)O)c2ccc(F)cc2)cc1 (stereo not drawn) returned GluA2 TARP mod inactive and GIRK2 act inactive.
For COc1cccc(NC(=O)Nc2ccc(N3CCCS3(=O)=O)cc2)c1 the results were GluA2 TARP mod inactive and GIRK2 act inactive.
`COCCNC(=O)Nc1ccc2c(c1)N(C(C)=O)CC2` gave GluA2 TARP mod inactive and GIRK2 act inactive.
Screening CC(C)c1ccc(-n2nnc(C(=O)NC3CCCCC3)c2N)cc1 returned GluA2 TARP mod inactive and GIRK2 act inactive.
Screening COc1cc(OC)cc(C2=NC3(CCCC3)N=C2SCC(=O)Nc2ccccc2)c1 returned GluA2 TARP mod active and GIRK2 act inactive.
For COc1cc(NC(=O)Nc2ccc(CN3CCN(C)CC3)cc2)cc(OC)c1OC the results were GluA2 TARP mod inactive and GIRK2 act inactive.
`COc1ccc(Br)cc1S(=O)(=O)N1CCCCCC1` gave GluA2 TARP mod active.

Screening data: PubChem BioAssay, several laboratories
